Experimental findings from PubChem BioAssay AID431 (Sanford-Burnham Center for Chemical Genomics, 2006) are described below.

The whole screen tested about 63,000 compounds, of which about 1,100 (1.7%) were called active.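 How the source made its calls: active means compounds whose percent cytotoxicity in the single-dose primary screen, scaled between solvent and toxic-drug controls, exceeds 50; inactive means the rest.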 The full list was thinned out, with actives kept by preference. Measured potencies and affinities stand elsewhere.

This assay can be described thus: viability loss of HPDE-C7K cells – cell-based, fluorescence, HTS, primary screen (AID 431).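 Further: 0% = DMSO solvent wells and 100% = doxorubicin-treated wells.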 The settings on record: HPDE-C7K KRASV12 cells, Alamar Blue viability, 48 h; at 10 µM; active compounds read high. A general note: The colour change of resazurin is a common sign of viable cells or microbes.
For the molecule `COc1ccc(C2C(C#N)=C(C)NC3=C2C(=O)c2ccccc23)cc1` (stereo not given), the cytotoxicity is 53.8% (active).

For the molecule `Oc1cccc(-c2nc3ccccc3s2)c1`, the cytotoxicity is 0.9% (inactive).

On to `Cc1ccc(CNC2=NCCCCC2)n1C`, for which the cytotoxicity was 0.1% (inactive).

For the molecule `CCC(CC)C(=O)Nc1cccc(C(=O)NCc2ccco2)c1`, the cytotoxicity is -2.1% (inactive).

Take `Cc1nnc2n1NC(c1ccc(Cl)cc1)C(C(=O)N1CCC(C)CC1)S2` (stereo not given): the cytotoxicity was -14.7% (inactive).

As to `CCn1c(SCC(=O)NCc2ccco2)nc2c1c(=O)n(C)c(=O)n2C`, the cytotoxicity is -20.9% (inactive).

For the molecule `Cc1oc2c(O)c(O)ccc2c(=O)c1-c1cnn(-c2ccccc2)c1`, the cytotoxicity was 0.8% (inactive).

For `CCOC(=O)CC(=O)CSc1nc(N)c(C#N)c(-c2ccc(F)cc2)c1C#N`, the cytotoxicity was 16.5% (inactive).

Consider `Cn1c(NCCO)nc2c(c1=O)C1(CCCCC1)Cc1ccccc1-2`, for which the cytotoxicity was 10.5% (inactive).

Take `c1ccc(-c2nc(N3CCN(c4ccccc4)CC3)nc(-n3ccnc3)n2)cc1`: the cytotoxicity was 30.8% (inactive).

Consider `O=C(NCN1C(=O)C2C3C=CC(C3)C2C1=O)Nc1nccs1` (stereo not given), for which the cytotoxicity was -8.1% (inactive).

As for `COc1cccc(CNC(=O)C2CCN(C(=O)N(C)C)CC2)c1`, the cytotoxicity was -6.1% (inactive).

For `Cc1ccc(C)c(N2CCN(C(=O)c3ccc(CS(=O)(=O)c4ccccc4C)o3)CC2)c1`, the cytotoxicity is 52.8% (active).

In the case of `COc1ccc(CN2CCN(S(=O)(=O)c3ccc(NC(C)=O)cc3)CC2)cc1OC`, the cytotoxicity is -2.4% (inactive).

Take `COCCn1c(N)c(S(=O)(=O)c2cccs2)c2nc3ccccc3nc21`: the cytotoxicity was -1.6% (inactive).

For `COCCCn1c(SCC(=O)N2CCCCC2C)nnc1-c1ccco1` (stereo not given), the cytotoxicity is -0.2% (inactive).

As to `Cc1cc(Nc2ccccc2)n(-c2nc3ccccc3[nH]2)n1`, the cytotoxicity is 1.5% (inactive).

Consider `CCOc1cc(N2CCOCC2)c(OCC)cc1NC1=NCCCCC1`, for which the cytotoxicity is -3.3% (inactive).

For the molecule `CC(=O)Nc1ccc(OC(F)(F)C(F)C(F)(F)F)c(NC(C)=O)c1` (stereo not given), the cytotoxicity is -5.3% (inactive).

Turning to `COc1ccc(S(=O)(=O)NC2CC3CCC2C3)cc1Cl` (stereo not given), the cytotoxicity was 5% (inactive).

Take `Oc1cccc2ccc(Nc3ccccn3)nc12`: the cytotoxicity is 124% (active).

As for `CC1CC(C)CN(c2nc3c(c(=O)[nH]c(=O)n3C)n2CCSc2nc3ccccc3o2)C1` (stereo not given), the cytotoxicity was 2.4% (inactive).

For `Cc1cccc2nc(Cn3c(=O)n(CCC(=O)NCc4ccco4)c(=O)c4sccc43)cc(=O)n12`, the cytotoxicity was 2.4% (inactive).

`C=Cn1ccnc1P(=S)(c1ccc2c(c1)c1ccccc1n2CC)c1nccn1C=C`: the cytotoxicity is 63.9% (active).

Consider `CCc1nnc(NC(=O)CN2CCN(c3ccccc3OC)CC2)s1`, for which the cytotoxicity was -2.9% (inactive).

With `OC(CN1CCN(c2ccccn2)CC1)Cn1c2ccccc2c2ccccc21` (stereo not given), the cytotoxicity was 53.3% (active).

For `C=CCNC(=O)c1c(N)n(-c2cccc(S(N)(=O)=O)c2)c2nc3ccccc3nc12`, the cytotoxicity is 8.3% (inactive).

With `O=C(Nc1ccc(-c2nc3ccccc3o2)cc1)C1CCCO1` (stereo not given), the cytotoxicity is 5.9% (inactive).

`O=C(NCC1CCCO1)c1cc(-c2ccncc2)nc2ccc(S(=O)(=O)N3CCOCC3)cc12` (stereo not given): the cytotoxicity is -15.7% (inactive).

Regarding `CCc1nnc(NC(=O)c2ccc(NS(=O)(=O)c3ccccc3)cc2)s1`, the cytotoxicity is -18.3% (inactive).

As for `CCN1CCN(c2ncnc3c2sc(=S)n3-c2ccccc2)CC1`, the cytotoxicity is 2.5% (inactive).

As to `Clc1ccc2nc(N3CCCCC3)sc2c1`, the cytotoxicity was -11.1% (inactive).

Consider `CCOC(=O)c1nn(-c2ccccc2)c(=O)c(C#N)c1C`, for which the cytotoxicity was 0.8% (inactive).

Take `Cc1nc(Nc2nc(-c3ccccc3)cc(=O)[nH]2)nc2ccccc12`: the cytotoxicity is 68.2% (active).

As to `Oc1c(CN2CCN(c3ccccn3)CC2)cc(Cl)c2cccnc12`, the cytotoxicity is 28.4% (inactive).

As for `COc1ccc(Cl)c(Cn2c(NCCCN(C)C)nc3c2c(=O)n(C)c(=O)n3C)c1`, the cytotoxicity was -1.8% (inactive).

With `COc1ccc(CCNC(=O)Cn2c(=O)n(Cc3ccco3)c(=O)c3ccc(Cl)cc32)cc1OC`, the cytotoxicity was 4.2% (inactive).

As to `COc1ccc(NS(=O)(=O)c2ccc(NS(C)(=O)=O)cc2)cc1`, the cytotoxicity was -20.7% (inactive).

For `O=C(Oc1cccc2cccnc12)c1cccc(-n2cnnn2)c1`, the cytotoxicity is 23.3% (inactive).

In the case of `Cc1c(/C(O)=C2/C(=O)C(=O)N(CCN3CCOCC3)C2c2cccnc2)cnn1-c1ccccc1` (stereo not given), the cytotoxicity is -12.5% (inactive).

`Cc1noc(C)c1S(=O)(=O)N(CC(=O)Nc1ccc2c(c1)OCO2)c1ccc(C(C)C)cc1`: the cytotoxicity was -3.1% (inactive).

In the case of `COc1ccc(OC)c(NC(=O)c2cc3n(n2)C(C(F)(F)F)CC(c2ccc4c(c2)OCO4)N3)c1` (stereo not given), the cytotoxicity was 42.4% (inactive).

As to `CCCc1cc(=O)[nH]c(SCC(=O)c2cc(C)n(CCOC)c2C)n1`, the cytotoxicity was 1.9% (inactive).

With `O=C(NCC(F)(F)F)Nc1nnc(C(F)(F)F)s1`, the cytotoxicity is 12.5% (inactive).

Take `O=C(Nc1ccc(Cl)cn1)c1cc2ccccc2o1`: the cytotoxicity is -4.1% (inactive).

As to `COC(=O)c1ccsc1NC(=O)CN1C(=O)CCC1=O`, the cytotoxicity was -1.3% (inactive).

For the molecule `CCOC(=O)C1=C(N)n2c(s/c(=C/c3ccco3)c2=O)=C(C(=O)OC)C1c1ccco1` (stereo not given), the cytotoxicity is 73.7% (active).

For the molecule `COc1ccc2oc(-c3ccccc3)c(C(N)=O)c2c1`, the cytotoxicity is -8.2% (inactive).

As for `CCOC(=O)c1c(C)n(C)c2ccc(O)c(CN3CCN(C)CC3)c12`, the cytotoxicity is 4.9% (inactive).

Turning to `CCOc1ccc(NC(=O)Cn2nnc(-c3ccccc3NC(=O)CC)n2)cc1`, the cytotoxicity was 5.1% (inactive).

With `COc1ccc(OC)c(C2=Nn3c(nnc3-c3cc(OC)c(OC)c(OC)c3)SC2)c1`, the cytotoxicity is 10.4% (inactive).

As to `CC(C)Sc1ncnc2c1oc1ccccc12`, the cytotoxicity is -7.4% (inactive).

Take `Cc1nc2sc(C(c3ccccc3)N3CCN(CCO)CC3)c(O)n2n1` (stereo not given): the cytotoxicity is -1.5% (inactive).

As to `CCOC(=O)c1c(CN2CCN(CCO)CC2)n(C)c2cc(Br)c(OC)cc12`, the cytotoxicity is 98.7% (active).

`COc1cccc2c1C(=O)c1c(O)c3c(c(O)c1C2=O)C[C@@](O)(C(C)=O)C[C@@H]3O[C@H]1C[C@H](N)[C@H](O)[C@H](C)O1`: the cytotoxicity was 106% (active).

With `O=C(Nn1c(C2CC2)nc2ccccc2c1=O)c1ccco1`, the cytotoxicity is -1.6% (inactive).

For `Cc1ccc(-c2nc(NCCN3CCOCC3)c3ccccc3n2)cc1`, the cytotoxicity is 40.5% (inactive).

On to `Cc1sc2ncnc(Sc3nnnn3-c3ccccc3)c2c1C`, for which the cytotoxicity is 101% (active).

With `CCSC1=C(C#N)C2(CCCC2)C(C#N)=C(N)N1`, the cytotoxicity is 18.9% (inactive).

In the case of `CCOC(=O)CSc1nc2cc(OC)ccc2cc1C#N`, the cytotoxicity was 12.3% (inactive).

Take `O=C(c1ccc(Cl)cc1)c1ccc(OCC(O)CN2CCOCC2)cc1` (stereo not given): the cytotoxicity was 2.3% (inactive).

Take `CC(C)CC(=O)Nc1ncnc2c1C(=O)CC(C)(C)C2`: the cytotoxicity is -2.6% (inactive).

For the molecule `CC(=O)NC(c1ccco1)c1ccc2cccnc2c1O` (stereo not given), the cytotoxicity is 23.7% (inactive).

Turning to `CCCCCCCC(=O)OCC(=O)[C@@]1(O)CC[C@H]2[C@@H]3CCC4=CC(=O)CC[C@]4(C)[C@H]3[C@@H](O)C[C@@]21C`, the cytotoxicity is -2.2% (inactive).

Turning to `Oc1ccc(CNc2ccc(F)cc2)c2cccnc12`, the cytotoxicity is 53.3% (active).
